# Data published in the supplement of paper PMC8728848.
# Shown is part of a subset that was picked to be rich in the strongest signals.
# Columns and labels:
# Assay in all cases: glycan array binding signal (z-score within array); higher = stronger binding
# Settings in all cases: glycan notation: IUPAC condensed, linker removed
# [1] = molecular target: Fuc(a1-2)Gal(b1-3)GlcNAc(b1-3)[Neu5Ac(a2-6)Gal(b1-4)GlcNAc(b1-6)]Gal(b1-4)Glc
# Procedure, shortened: (§1)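 Glycan array data came from 3228 arrays in the Consortium for Functional Glycomics database, and only arrays with an available protein sequence were kept. Glycan names were put into IUPAC-condensed notation, and columns mapping to the same glycan were averaged. The binding signal is a within-array Z-score, averaged across arrays of one protein sequence run at different concentrations or buffers and across linkers. A negative Z-score can be read as non-binding.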
# [2] = molecular target: Fuc(a1-2)Gal(b1-3)[Fuc(a1-4)]GlcNAc
# Procedure, shortened: as §1
# [3] = molecular target: Fuc(a1-2)Gal(b1-4)GlcNAc(b1-6)GalNAc
# Procedure, shortened: as §1
# [4] = molecular target: Fuc(a1-2)Gal(b1-4)GlcNAc6S
# Procedure, shortened: as §1
# [5] = molecular target: Fuc(a1-2)[Gal(a1-3)]Gal(b1-3)GalNAc(b1-3)Gal(a1-4)Gal(b1-4)Glc
# Procedure, shortened: as §1
# [6] = molecular target: Fuc(a1-2)[Gal(a1-3)]Gal(b1-4)Glc
# Procedure, shortened: as §1
# [7] = molecular target: Fuc(a1-2)[Gal(a1-3)]Gal(b1-4)GlcNAc(b1-6)GalNAc
# Procedure, shortened: as §1
# [8] = molecular target: Fuc(a1-2)[GalNAc(a1-3)]Gal(b1-3)GalNAc(a1-3)[Fuc(a1-2)]Gal(b1-4)GlcNAc
# Procedure, shortened: as §1
# [9] = molecular target: Fuc(a1-2)[GalNAc(a1-3)]Gal(b1-4)[Fuc(a1-3)]GlcNAc(b1-3)GalNAc
# Procedure, shortened: as §1
# [10] = molecular target: Fuc(a1-3)[Gal(b1-4)]GlcNAc6S
# Procedure, shortened: as §1
# [11] = molecular target: Gal(a1-3)Gal(b1-4)[Fuc(a1-3)]GlcNAc(b1-2)Man(a1-3)[Gal(a1-3)Gal(b1-4)[Fuc(a1-3)]GlcNAc(b1-2)Man(a1-6)]Man(b1-4)GlcNAc(b1-4)GlcNAc
# Procedure, shortened: as §1
# [12] = molecular target: Gal(a1-4)Gal(b1-3)GlcNAc(b1-2)Man(a1-3)[Gal(a1-4)Gal(b1-3)GlcNAc(b1-2)Man(a1-6)]Man(b1-4)GlcNAc(b1-4)GlcNAc
# Procedure, shortened: as §1
# [13] = molecular target: Gal(a1-4)Gal(b1-4)GlcNAc(b1-2)Man(a1-3)[Gal(a1-4)Gal(b1-4)GlcNAc(b1-2)Man(a1-6)]Man(b1-4)GlcNAc(b1-4)GlcNAc
# Procedure, shortened: as §1
# [14] = molecular target: Gal(a1-4)Gal(b1-4)GlcNAc(b1-3)Gal(b1-4)Glc
# Procedure, shortened: as §1
# Gal(b1-3)Gal(b1-4)GlcNAc = molecular target: Gal(b1-3)Gal(b1-4)GlcNAc
# Procedure, shortened: as §1
# Gal(b1-3)GalNAc = molecular target: Gal(b1-3)GalNAc
# Procedure, shortened: as §1
# [15] = molecular target: Gal(b1-3)GalNAc(a1-3)[Fuc(a1-2)]Gal(b1-4)Glc
# Procedure, shortened: as §1
# [16] = molecular target: Gal(b1-3)GalNAc(a1-3)[Fuc(a1-2)]Gal(b1-4)GlcNAc
# Procedure, shortened: as §1
# Gal(b1-3)GalNAc(b1-3)Gal = molecular target: Gal(b1-3)GalNAc(b1-3)Gal
# Procedure, shortened: as §1
# [17] = molecular target: Gal(b1-3)GalNAc(b1-3)Gal(a1-4)Gal(b1-4)Glc
# Procedure, shortened: as §1
# [18] = molecular target: Gal(b1-3)GalNAc(b1-4)Gal(b1-4)Glc
# Procedure, shortened: as §1
# [19] = molecular target: Gal(b1-3)GalNAc(b1-4)[Neu5Ac(a2-3)]Gal(b1-4)Glc
# Procedure, shortened: as §1
# [20] = molecular target: Gal(b1-3)GlcNAc(b1-3)Gal(b1-4)GlcNAc(b1-3)Gal(b1-4)GlcNAc(b1-2)[Gal(b1-3)GlcNAc(b1-3)Gal(b1-4)GlcNAc(b1-3)Gal(b1-4)GlcNAc(b1-6)]Man(a1-6)[Gal(b1-3)GlcNAc(b1-3)Gal(b1-4)GlcNAc(b1-3)Gal(b1-4)GlcNAc(b1-2)Man(a1-3)]Man(b1-4)GlcNAc(b1-4)[Fuc(a1-6)]GlcNAc
# Procedure, shortened: as §1
# [21] = molecular target: Gal(b1-3)[Fuc(a1-4)]GlcNAc(b1-3)Gal(b1-4)[Fuc(a1-3)]GlcNAc
# Procedure, shortened: as §1
# [22] = molecular target: Gal(b1-3)[Neu5Ac(a2-6)]GalNAc
# Procedure, shortened: as §1
# [23] = molecular target: Gal(b1-4)GlcNAc(b1-2)Man(a1-3)[Gal(b1-4)GlcNAc(b1-2)Man(a1-6)][Gal(b1-4)GlcNAc(b1-4)]Man(b1-4)GlcNAc(b1-4)[Fuc(a1-6)]GlcNAc
# Procedure, shortened: as §1
# [24] = molecular target: Gal(b1-4)GlcNAc(b1-2)[Gal(b1-4)GlcNAc(b1-6)]Man(a1-6)[GlcNAc(b1-4)][Gal(b1-4)GlcNAc(b1-2)[Gal(b1-4)GlcNAc(b1-4)]Man(a1-3)]Man(b1-4)GlcNAc(b1-4)[Fuc(a1-6)]GlcNAc
# Procedure, shortened: as §1
# [25] = molecular target: Gal(b1-4)GlcNAc(b1-3)Gal(b1-4)Glc
# Procedure, shortened: as §1
# [26] = molecular target: Gal(b1-4)GlcNAc(b1-6)[Gal(b1-3)]GalNAc
# Procedure, shortened: as §1
# [27] = molecular target: Gal(b1-4)GlcNAc(b1-6)[Gal(b1-4)GlcNAc(b1-3)]GalNAc
# Procedure, shortened: as §1
# [28] = molecular target: Gal3S(b1-4)[Fuc(a1-3)]GlcNAc6S
# Procedure, shortened: as §1
# [29] = molecular target: GlcNAc(a1-3)Gal(b1-4)GlcNAc
# Procedure, shortened: as §1
# [30] = molecular target: GlcNAc(a1-4)Gal(b1-3)GlcNAc
# Procedure, shortened: as §1
# [31] = molecular target: GlcNAc(b1-3)Gal(b1-4)GlcNAc(b1-6)[GlcNAc(b1-3)]Gal(b1-4)GlcNAc
# Procedure, shortened: as §1
# [32] = molecular target: Man(a1-2)Man(a1-2)Man(a1-3)Man
# Procedure, shortened: as §1
# [33] = molecular target: Neu5Ac(a2-3)Gal(b1-3)GlcNAc
# Procedure, shortened: as §1
# [34] = molecular target: Neu5Ac(a2-3)Gal(b1-4)GlcNAc(b1-3)Gal(b1-3)GlcNAc
# Procedure, shortened: as §1
# [35] = molecular target: Neu5Ac(a2-3)Gal(b1-4)[Fuc(a1-3)]GlcNAc
# Procedure, shortened: as §1
# [36] = molecular target: Neu5Ac(a2-6)Gal(b1-4)GlcNAc(b1-2)Man(a1-3)[GlcNAc(b1-2)Man(a1-6)]Man(b1-4)GlcNAc(b1-4)GlcNAc
# Procedure, shortened: as §1
# [37] = molecular target: Neu5Ac(a2-6)Gal(b1-4)GlcNAc(b1-3)Gal(b1-3)GlcNAc
# Procedure, shortened: as §1
# [38] = molecular target: Neu5Ac(a2-8)Neu5Ac(a2-3)[GalNAc(b1-4)]Gal(b1-4)Glc
# Procedure, shortened: as §1
# [39] = molecular target: Neu5Ac9Ac(a2-3)Gal(b1-4)GlcNAc
# Procedure, shortened: as §1
# [40] = molecular target: Neu5Ac9Ac(a2-6)Gal(b1-4)GlcNAc
# Procedure, shortened: as §1
# [41] = molecular target: Neu5Gc(a2-3)Gal(b1-4)GlcNAc(b1-3)Gal(b1-4)GlcNAc(b1-2)Man(a1-3)[Neu5Gc(a2-3)Gal(b1-4)GlcNAc(b1-3)Gal(b1-4)GlcNAc(b1-2)Man(a1-6)]Man(b1-4)GlcNAc(b1-4)GlcNAc
# Procedure, shortened: as §1
binder,measurement,setting,value
Epa10 (protein) MNEKIFRYLTLLFLFELARSLPVEDKLNIKKVFEKRAVDFTPFAHYPRPEGCSSPPNSVSVGLHMNLYNYPYLYVKPSTKGMFTNDTNSDADGETDGDSAGGIEGRAGQCWNPEYQDPNFPRFGYKQYGEFGASDNVNGDISWDHNEFTEGCKPVLAALPPGYNYPDEITFSNFTMVLSGYFKPKTSGVYKFELKADDFILFNFGAKNAFECCNREESIDNFGPYVAYAMWPNQADQELEVYLFEDSYYPLRLFYNNRDYHSKFKIGFYPPGQTTITFDFDGYLFMLDDTGNECRDSIRYRTVCDDKVVDDTTYSTRYSTSMVPGGGSDVITIYYIRMKCEEEDCLGQWDPINNVCYSPDDCADDGGYWNGQMCDQSCKLEGGIVNPDTGDCDKSCIESGGFLDENGNCDTTCRDDGGMLVEGQCDYQCKEAGGILVGDHCDTTCVDSGGKLNEDGTCDHSCRDQGGQLDENGECDTSCKDSGGMLIEGECDTSCKDEGGQLDDNNECINHCKDQGGIIDENGNCDTSCKDSGGKLDESGACDTSCRDDGGIIDENGNCNTTCRDDGGIIVGDHCDTSCRDAGGILIEDHCDTTCRDSGGKLNEDGTCDHSCRDQGGQLDENGKCDYSCKNGGGKLDEDGNCDMSCKENGGKLDENGDCDLSCKEDGGKLDGNGDCDYSCKEEGGVIDESGNCNTTCKDSGGQIIDGECNYGCIEVGGVVIDGECDTSCIDSGGILDGDGNCDRSCIESGGVLEDGACNTTCRDSGGQLNVDGTCDTSCRDDGGMLVEGQCDYQCKEAGGILEDGECVFPPTSSSTSETSSTTDQSSLQSDDSSMESSSTPMDSSTIESSSSEIITSESESESVPIASSSSEVMTSESESESIPILTSSSEIPIASSSSEIPVASSSSEIIIPESESESVPVASSSSEIPIASSSSEIPVASSSSEIPVASSSSEIIIPESESESIPIESTSSEAVSSRSESDSSYPTPTPTTTTITTWPNPIQPTTSNSSPIVSSSTETPGIAESSSRISDLESSRRTSILGDDRTRTRTTITSTITEDGQIITITTTVTGFVPEPTGETEGNGSDDENPENPIENNTDENEFLDPEFTDDIPDDPAGPEDNGNGPVNPEQGNDNDPVNLEDSGNNGAVNPEQAPVNDEDNGGNDPVNPEQDNNNGPANPGQDSTNGSGNSDQIDNNPPTPEENAGDGNSNGNDPADPSRRTSILGDERTRASPGGTSQPTGANGNVNGNSPGANVNGGGTGNSNNNNNNNNNNNNGNAPNGGDGSNGDANQGPSRRTSLLGDERTRAGQAAPTGGSSPDNGIAGDTSNNGGAIVSQQVDDGGAGSPRRTSILGDVRSRTTLNGEVLNFEGSGVRRAVAGNLALPLMMVGLVFNL,glycan array binding signal (z-score),[1],-0.195
same,glycan array binding signal (z-score),[2],-0.222
same,glycan array binding signal (z-score),[3],-0.172
same,glycan array binding signal (z-score),[4],-0.198
same,glycan array binding signal (z-score),[5],-0.256
same,glycan array binding signal (z-score),[6],-0.272
same,glycan array binding signal (z-score),[7],-0.16
same,glycan array binding signal (z-score),[8],-0.215
same,glycan array binding signal (z-score),[9],-0.113
same,glycan array binding signal (z-score),[10],-0.223
same,glycan array binding signal (z-score),[11],0.134
same,glycan array binding signal (z-score),[12],3.35
same,glycan array binding signal (z-score),[13],1.46
same,glycan array binding signal (z-score),[14],1.2
same,glycan array binding signal (z-score),Gal(b1-3)Gal(b1-4)GlcNAc,4.92
same,glycan array binding signal (z-score),Gal(b1-3)GalNAc,3.84
same,glycan array binding signal (z-score),[15],3.03
same,glycan array binding signal (z-score),[16],3.87
same,glycan array binding signal (z-score),Gal(b1-3)GalNAc(b1-3)Gal,6.03
same,glycan array binding signal (z-score),[17],4.11
same,glycan array binding signal (z-score),[18],17
same,glycan array binding signal (z-score),[19],4.18
same,glycan array binding signal (z-score),[20],0.117
same,glycan array binding signal (z-score),[21],-0.254
same,glycan array binding signal (z-score),[22],3.73
same,glycan array binding signal (z-score),[23],-0.267
same,glycan array binding signal (z-score),[24],0.014
same,glycan array binding signal (z-score),[25],-0.234
same,glycan array binding signal (z-score),[26],2.59
same,glycan array binding signal (z-score),[27],0.208
same,glycan array binding signal (z-score),[28],-0.35
same,glycan array binding signal (z-score),[29],-0.222
same,glycan array binding signal (z-score),[30],-0.238
same,glycan array binding signal (z-score),[31],-0.312
same,glycan array binding signal (z-score),[32],-0.264
same,glycan array binding signal (z-score),[33],-0.234
same,glycan array binding signal (z-score),[34],-0.284
same,glycan array binding signal (z-score),[35],-0.278
same,glycan array binding signal (z-score),[36],-0.287
same,glycan array binding signal (z-score),[37],-0.258
same,glycan array binding signal (z-score),[38],-0.27
same,glycan array binding signal (z-score),[39],-0.271
same,glycan array binding signal (z-score),[40],-0.297
same,glycan array binding signal (z-score),[41],-0.292
